Assay results as given in PubChem BioAssay AID588458 (Sanford-Burnham Center for Chemical Genomics, 2011).
In all, about 360,000 compounds went through this assay and about 3,000 (0.83%) were called active. This excerpt belongs to a sample that is enriched for actives. Unmarked numbers belong to inactive results. Rule as the data show it: active = inhibition above about 50%; inactive = the rest.

The compounds below were run against DNA (cytosine-5)-methyltransferase 1 (Homo sapiens) (UniProt P26358) (assay: human DNMT1 methyltransferase inhibitors, primary screen, biochemical, molecular beacon, fluorescence, HinP1I cleavage, uHTS (AID 588458)). Conditions: at 10 µM, stronger effect = higher value.
DNA (cytosine-5)-methyltransferase 1 (Homo sapiens), sequence (P26358 504-1616 limits assumed): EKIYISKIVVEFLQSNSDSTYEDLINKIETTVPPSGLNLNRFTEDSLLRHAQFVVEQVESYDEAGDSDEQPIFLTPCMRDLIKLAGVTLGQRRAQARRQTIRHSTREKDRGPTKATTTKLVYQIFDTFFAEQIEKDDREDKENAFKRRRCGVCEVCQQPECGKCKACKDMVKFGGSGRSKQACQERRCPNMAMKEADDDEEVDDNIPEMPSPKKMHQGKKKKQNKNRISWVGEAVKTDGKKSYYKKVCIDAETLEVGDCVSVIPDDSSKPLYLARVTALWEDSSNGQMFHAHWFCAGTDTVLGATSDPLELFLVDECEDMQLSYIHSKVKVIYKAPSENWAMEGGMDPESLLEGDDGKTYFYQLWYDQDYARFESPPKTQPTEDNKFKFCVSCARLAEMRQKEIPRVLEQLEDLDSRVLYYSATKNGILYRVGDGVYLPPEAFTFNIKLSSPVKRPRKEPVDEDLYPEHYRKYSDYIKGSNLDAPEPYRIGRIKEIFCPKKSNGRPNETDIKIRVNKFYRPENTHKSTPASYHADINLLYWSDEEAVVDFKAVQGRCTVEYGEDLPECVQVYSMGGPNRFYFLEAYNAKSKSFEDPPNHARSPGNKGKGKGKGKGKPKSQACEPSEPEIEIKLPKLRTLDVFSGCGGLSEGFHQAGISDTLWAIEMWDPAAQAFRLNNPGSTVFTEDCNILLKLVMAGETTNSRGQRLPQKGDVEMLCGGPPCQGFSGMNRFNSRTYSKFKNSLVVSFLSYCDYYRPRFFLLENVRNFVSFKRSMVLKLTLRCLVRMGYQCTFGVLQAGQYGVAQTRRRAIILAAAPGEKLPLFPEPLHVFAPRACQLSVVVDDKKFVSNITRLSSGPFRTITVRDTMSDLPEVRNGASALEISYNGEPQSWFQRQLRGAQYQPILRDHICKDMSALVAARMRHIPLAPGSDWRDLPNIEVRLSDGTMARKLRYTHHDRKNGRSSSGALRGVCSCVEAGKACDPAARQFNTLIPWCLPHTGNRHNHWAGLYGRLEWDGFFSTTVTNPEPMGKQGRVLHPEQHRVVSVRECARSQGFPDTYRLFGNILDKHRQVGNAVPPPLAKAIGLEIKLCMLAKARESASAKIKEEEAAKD

| SMILES | inhibition (reported as % activation of signal) |
| --- | --- |
| Cc1csc(OCC(=O)Nc2ccc(C)c(C)c2)n1 | -0.47% |
| CCCCN(C)CCNC(=O)CSCc1ccc(C)cc1 | 1.5% |
| CCOC(=O)c1sc(=NC(=O)/C=C/c2cccs2)n(C)c1C | 10.1% |
| O=C(COC(=O)c1ccccc1O)NCc1ccco1 | 50% |
| CC(C)N=C1CCCC1C(=S)SSC(=S)C1CCCC1=NC(C)C (stereo not given) | -10.8% |
| O=C(CCNC(=O)c1ccccc1)NN=Cc1ccc(Br)o1 | 50.6% (active) |
| c1coc(-c2nc3nc4ccccc4n3nc2-c2ccco2)c1 | 86.2% (active) |
| CC(C)(C)NC(=O)CSC(=Nc1ccccc1F)NC#N | 52.8% (active) |
| COc1ccc(NC(=O)COc2ccc(C(=O)OCC(=O)N(C)C3CCS(=O)(=O)C3)cc2OC)cc1 (stereo not given) | 8.48% |
| CC1=C(C(=O)N2CCOCC2)CC(CC(=O)NCc2cccs2)C(=O)N1CCCN1CCCC1=O (stereo not given) | 6.83% |
| Cc1c(C(=O)N(Cc2ccccc2)Cc2cccnc2)cnn1-c1ccc(F)cc1 | 0.01% |
| S=C(NCCCc1ccccc1)Nc1ccc(Br)cc1 | 6.06% |
| CC(C)(C)C(=O)N(Cc1ccccc1)c1ccccn1 | -1.5% |
| NC(CSC(c1ccccc1)(c1ccccc1)c1ccc(-c2ccccc2)cc1)C(=O)O (stereo not given) | 89% (active) |
| CSc1ccc(CNC(=O)c2ccc(NC(=O)C3=CSCCO3)cc2)cc1 | 62.1% (active) |
| COc1ccc(CCNC(=O)C(=O)NCC2OCCN2S(=O)(=O)c2ccc(OC)c(C)c2)cc1 (stereo not given) | -5.69% |
| COc1ccccc1CCNC(=O)C1CCN(C(=O)/C=C/c2ccccc2)CC1 | -0.55% |
| Oc1c(C(c2ccco2)N2CCC3(CC2)OCCO3)sc2ncnn12 (stereo not given) | 84.4% (active) |
| O=C(Oc1ccc(-c2nc(-c3ccccn3)no2)cc1)c1ccccc1 | 52.9% (active) |
| CCCC(C(=O)NCc1ccco1)N(C(=O)CNS(=O)(=O)c1ccccc1)C1CCCC1 (stereo not given) | 0.13% |
| CCS(=O)(=O)C1=NSC2=NC(=O)/C(=C\c3ccc(OS(=O)(=O)c4ccccc4)cc3)C(=N)N21 | -8.29% |
| CC1(C)Cc2nc3sc4c(SCC(=O)NC(c5ccccc5)c5ccccc5)ncnc4c3cc2CO1 | 50% (active) |
| Cc1ccc(C(=O)NNc2ncnc3ccccc23)cc1 | 2.1% |

| SMILES | inhibition (reported as % activation of signal) |
| --- | --- |
| COc1ccc(-c2cc(NC=O)c3ncc(-c4cc(OC)c(OC)c(OC)c4)n3c2)c(OC)c1 | -21.8% |
| CCOC(=O)c1c(C)[nH]c2c1-c1ccccc1C(=O)C2=O | 93.5% (active) |
| NC(c1ccccc1)c1csc(NC(=O)Nc2cccc(C(F)(F)F)c2)n1 (stereo not given) | -22.9% |
| O=C(CCN1CCc2ccccc2C(O)(c2ccccc2)C1)c1ccc2c(c1)OCCO2 (stereo not given) | -2.82% |
| Cc1cc(=O)oc(C)c1C(=O)NC1CC(C)(C)NC(C)(C)C1 | 4.08% |
| O=C(CCC1CCCN(C(=O)c2ccc(F)c(F)c2)C1)N1CCN(c2ccccn2)CC1 (stereo not given) | 3.2% |
| CCCS(=O)(=O)NC(=O)C1(C)CCN(C(=O)c2sccc2C)C1 (stereo not given) | -0.36% |
| CCOC(=O)C1CCCN(C(=O)c2ccc(C)c(F)c2)CC1 (stereo not given) | 1.76% |
| Nc1cccc(-c2cncc(N3CCN(Cc4ccccn4)CC3)n2)c1 | -1.68% |
| O=C(COC(=O)C1CCCCC1)Nc1ccc([N+](=O)[O-])cc1 | -1.74% |
| COc1cc(-c2nnc(NC(=O)C3=COCCO3)o2)cc(OC)c1OC | 0.63% |
| O=C(c1ccc(S(=O)(=O)NCc2ccco2)cc1)N1CCN(c2ccccc2)CC1 | 3.68% |
| CC(C)(C)NC(=O)C(c1ccncc1)N(C(=O)CNC(=O)c1ccco1)c1ccc2c(c1)OCO2 (stereo not given) | -1.68% |
| Cc1ccc2cc(C)c(N3CCN(c4ccc(F)cc4)CC3)nc2c1 | 2.96% |
| COc1ccc(NC(=O)CCCC2CCCCC2)c(OC)c1 | 1.18% |
| Cc1ccccc1-n1cc(CNC(=O)C2CCC(=O)N(C3CC3)C2)cn1 (stereo not given) | 0.34% |
| CCc1nnc(NS(=O)(=O)c2ccc(NC(=S)NC(=O)/C=C/c3cccs3)cc2)s1 | 9.17% |
| Clc1cc(NC2CCCCC2)ncn1 | 1.17% |
| CN=C1C=C/C(=N/N=c2\ccn(O)cc2C)C=C1C | -3.81% |
| COc1cc(C2C(N3C(=O)c4ccccc4C3=O)C(=O)N2c2ccc(C)c(C)c2)cc(OC)c1OC (stereo not given) | -2.9% |
| N#CC(C#N)=CN=c1ccn(Cc2ccc(Cl)cc2Cl)cc1 | -4.93% |
| CC1CCN(CCCNC(=O)CN2C(=O)CSc3ccc(S(=O)(=O)N4CCCCC4)cc32)CC1 | 0.73% |
| CCCCNC(=O)CCn1c(=O)c2ccccc2n(Cc2cc(C)ccc2C)c1=O | 55.4% (active) |

| SMILES | inhibition (reported as % activation of signal) |
| --- | --- |
| CC1CCC(C(C)C)C(=O)/C1=C\c1ccc(NC(=O)CCC(=O)O)cc1 (stereo not given) | 0.83% |
| Nc1nnn(CC(=O)N/N=C/c2ccccc2)n1 | 0.13% |
| C=Cc1ccc(C(=O)N2CCCC(CCC(=O)N3CCN(c4ccccn4)CC3)C2)cc1 (stereo not given) | 80.1% (active) |
| COc1ccc(C)cc1NC(=O)c1cc(-c2ccccc2)nc2c1cnn2C(C)C | -4.87% |
| CCOC(=O)Cc1csc(NC(=O)COc2ccc3c(C)cc(=O)oc3c2)n1 | -0.49% |
| Cc1cnc(CN(C)C(=O)C2CCC(=O)N(CCc3cccc(F)c3)C2)[nH]1 (stereo not given) | 1.88% |
| CCN1C(=O)c2cccc3c(S(=O)(=O)Nc4ccccc4O)ccc1c23 | -3.81% |
| COC(=O)CN1C(=O)N/C(=C/c2ccc(OC)c(C)c2OC)C1=O | 0.3% |
| Cc1ccc(C(=O)O)cc1-c1ccc(/C=C2\SC(=O)N(CC(=O)Nc3ccc4c(c3)OCO4)C2=O)o1 | 12.5% |
| O=C(CCN1C(=O)C2C3CCC(C3)C2C1=O)Nc1ccc(Cl)cc1Cl (stereo not given) | -0.32% |
| CC(CCc1ccc(O)cc1)NCc1ccc(Cl)cc1Cl (stereo not given) | 1.55% |
| Cc1cc([N+](=O)[O-])ccc1NS(=O)(=O)c1ccccc1 | 3.46% |
| Cc1ccc(/C=C/C(=O)OCC(=O)Nc2cccnc2Cl)cc1 | 0.14% |
| O=C(COC(=O)Cn1cnc2ccccc21)Nc1cccc2c1C(=O)c1ccccc1C2=O | 27.5% |
| Cc1ccc2nc(SC(C)C(=O)NCc3ccco3)[nH]c2c1 (stereo not given) | -2.41% |
| CC1CN(C(=O)c2ccccc2NS(=O)(=O)c2cccc([N+](=O)[O-])c2)CC(C)O1 (stereo not given) | 65.4% (active) |
| NC(=S)NN=Cc1ccc(OC(=O)COc2cc(Cl)c(Cl)cc2Cl)cn1 | -3.17% |
| c1ccc(CSc2nnc(-c3ccco3)c(-c3ccco3)n2)cc1 | 113% (active) |
| CCCCC(=O)Nc1c2c(nn1-c1ccc([N+](=O)[O-])cc1)CS(=O)(=O)C2 | 0.28% |
| COc1ccc(NC(=O)CN(C)C(=O)/C=C/c2cn(Cc3ccccc3)nc2-c2cccnc2)cc1 | 2.58% |
| O=C(COc1ccc([N+](=O)[O-])cc1)Nc1ccc(N2CCCC2)cc1 | 92.5% (active) |
| Cc1ccc2c(c1)N(CC(=O)N1CCC(C)CC1)C(=O)c1cccnc1O2 | -0.74% |
| CC1(C)CC(=O)C(C=NCCC2=CCCCC2)=C(O)C1 | 6.68% |

| SMILES | inhibition (reported as % activation of signal) |
| --- | --- |
| ON=C1/C(=N\O)CC2(C/C1=N/O)OCCO2 | 12.4% |
| CC(C)(C)C1C/C(=C/c2ccco2)C(=O)/C(=C/c2ccco2)C1 (stereo not given) | 95.9% (active) |
| O=C(NCc1ccco1)c1cnn2c(C(F)(F)F)cc(-c3ccco3)nc12 | -0.51% |
| Cc1nnc(N/N=C/c2ccccn2)[nH]c1=O | 5.44% |
| CCOc1cc(C(=O)Nc2c(C)ccc3nsnc23)cc(OCC)c1OCC | 1.78% |
| CCOC(=O)c1c(NC(=S)NC(=O)/C=C/c2cccs2)sc(C)c1C | 58.9% (active) |
| CN(Cc1ccccc1)C(=O)CCC1CCN(C(=O)c2ccco2)CC1 | 0.12% |
| O=C(CCS(=O)(=O)c1ccc(Br)cc1)NCCc1ccc(Cl)cc1 | 68.7% (active) |
| Cc1ccc(O)c(/C=N/NC(=O)COc2ccc3c(C)cc(=O)oc3c2)c1 | 59.9% (active) |
| Cc1cccc(NC(=S)N2CCC(c3nc4ccccc4s3)CC2)c1 | -5.14% |
| CCN1CCN(Cc2nc3c(c(=O)n(C)c(=O)n3C)n2CC(=O)c2ccccc2)CC1 | 75.4% (active) |
| O=C(COC(=O)c1cnc(Cl)c(Cl)c1)NCc1ccco1 | 30.3% |
| CC(C)CCSc1ncnc2c1oc1nc3c(cc12)COC(C)(C)C3 | 0.16% |
| CSc1ccc(CNC(=O)C2(C)CCCN2C)cc1 (stereo not given) | 9.6% |
| Cn1cc(C2OC(=O)c3ccccc32)c2ccccc21 (stereo not given) | 1.23% |
| Nc1c(C(=O)O)cnn1-c1ccccc1 | -0.06% |
| CCOc1ccc(C(=O)Nc2cc(Cl)ccc2-n2cncn2)cc1OC | 0.02% |
| CCc1nc(SCC(=O)Nc2ccccc2OC)n[nH]1 | 0.12% |
| Nc1nc(Br)c2ccccc2c1-c1ccc(F)cc1 | -9.34% |
| O=C(c1ccco1)N1CCN(C(=O)C2CCCN(S(=O)(=O)c3cccc4nsnc34)C2)CC1 (stereo not given) | 0.5% |
| COc1cccc(-c2cc3nc(NCc4ccccc4OC)n(C)c(=O)c3s2)c1 | -11.8% |
